# The full data set covers some 7,900 targets. This sample favours those with a hit. About 0.6% of all pairs of compound and target were hits. A number with no mark means an inactive call.
# How the values were obtained:
# Experiment in all cases: log2 fold change, soluble protein after heating vs DMSO (PISA); higher = thermal stabilisation; K562 cells, 10 uM, 30 min; active = over 0.2 and 3.5 SD of the protein, either way, in both replicates (recomputed)
# [1] = compound: CC[C@@H]1C(=O)N(C)c2cnc(Nc3ccc(C(=O)NC4CCN(C)CC4)cc3OC)nc2N1C1CCCC1
# Procedure, shortened: (§1)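 Soluble protein was quantified by TMTpro 16plex LC-MS/MS after channel sums were equalised. It was obtained as the supernatant after 21,000xg for 90 min from pooled aliquots of K562 cells (2×10^6 cells/mL, 10 μM compound, 30 min) heated for 3 min across 48°C-58°C and extracted in PBS with 0.5% NP-40 at 4°C. Thermal stability values are relative to control samples and come from duplicates. They are given as log2 fold changes.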
# volasertib = compound: CC[C@@H]1C(=O)N(C)c2cnc(Nc3ccc(C(=O)N[C@H]4CC[C@H](N5CCN(CC6CC6)CC5)CC4)cc3OC)nc2N1C(C)C [volasertib]
# Procedure, shortened: as §1
# [2] = compound: CC[C@H](C)N1C=C(C2=C(C=C(C=C21)C3=CN=C(C=C3)N4CCNCC4)C(=O)NCC5=C(C=C(NC5=O)C)C)C
# Procedure, shortened: as §1
# epoxomicin = compound: CC[C@H](C)[C@@H](C(=O)N[C@@H]([C@@H](C)O)C(=O)N[C@@H](CC(C)C)C(=O)[C@]1(CO1)C)NC(=O)[C@H]([C@@H](C)CC)N(C)C(=O)C [epoxomicin]
# Procedure, shortened: as §1
# [3] = compound: CCn1c(C(=O)N(C2CC2)C2CC2)cc2c3c(ncn3C)c(Nc3cc(C)n(C)n3)nc21
# Procedure, shortened: as §1
# [4] = compound: CCn1cc(-c2ccnc3[nH]c(-c4cccc(CN(C)C)c4)cc23)c(-c2ccc(NC(=O)N(C)C)cc2)n1
# Procedure, shortened: as §1
# [5] = compound: CN(C)CC(=O)Nc1ccc2[nH]c(=O)c3ccccc3c2c1
# Procedure, shortened: as §1
# rosiglitazone = compound: CN(CCOC1=CC=C(C=C1)C[C@H]2C(=O)NC(=O)S2)C3=CC=CC=N3 (racemic) [rosiglitazone]
# Procedure, shortened: as §1
# [6] = compound: CN1C2=C(C3=C1C(=O)N(N=C3)CC4=CC(=CC=C4)N)SC(=C2)S(=O)C
# Procedure, shortened: as §1
# [7] = compound: CN1CCC(CNc2ccc3ncc(-c4cccc(OC(F)(F)F)c4)n3n2)CC1
# Procedure, shortened: as §1
# saracatinib = compound: CN1CCN(CCOc2cc(OC3CCOCC3)c3c(Nc4c(Cl)ccc5c4OCO5)ncnc3c2)CC1 [saracatinib]
# Procedure, shortened: as §1
# sotrastaurin = compound: CN1CCN(c2nc(C3=C(c4c[nH]c5ccccc45)C(=O)NC3=O)c3ccccc3n2)CC1 [sotrastaurin]
# Procedure, shortened: as §1
# alvocidib = compound: CN1CC[C@H](c2c(O)cc(O)c3c(=O)cc(-c4ccccc4Cl)oc23)[C@H](O)C1 [alvocidib]
# Procedure, shortened: as §1
# Tubastatin A = compound: CN1CCc2c(c3ccccc3n2Cc2ccc(C(=O)NO)cc2)C1 [Tubastatin A]
# Procedure, shortened: as §1
# [8] = compound: CNC(=O)C1=CC=CC=C1NC2=NC(=NC=C2Cl)NC3=C(C=C(C=C3)N4CCOCC4)OC
# Procedure, shortened: as §1
# defactinib = compound: CNC(=O)c1ccc(Nc2ncc(C(F)(F)F)c(NCc3nccnc3N(C)S(C)(=O)=O)n2)cc1 [defactinib]
# Procedure, shortened: as §1
# rucaparib = compound: CNCc1ccc(-c2[nH]c3cc(F)cc4c3c2CCNC4=O)cc1 [rucaparib]
# Procedure, shortened: as §1
# [9] = compound: CNc1nc(-c2ccc3c(N)n[nH]c3c2)cc(N2C[C@@H](C(=O)NC3CCCCC3)CC[C@H]2C)n1
# Procedure, shortened: as §1
# encorafenib = compound: COC(=O)N[C@@H](C)CNc1nccc(-c2cn(C(C)C)nc2-c2cc(Cl)cc(NS(C)(=O)=O)c2F)n1 [encorafenib]
# Procedure, shortened: as §1
# [10] = compound: COC(=O)[C@H](CCSC)NC(=O)C1=C(C=C(C=C1)NC[C@H](CS)N)C2=CC=CC=C2
# Procedure, shortened: as §1
# Sequence of UniProt Q9UKG1 (Q9UKG1 whole entry, looked up): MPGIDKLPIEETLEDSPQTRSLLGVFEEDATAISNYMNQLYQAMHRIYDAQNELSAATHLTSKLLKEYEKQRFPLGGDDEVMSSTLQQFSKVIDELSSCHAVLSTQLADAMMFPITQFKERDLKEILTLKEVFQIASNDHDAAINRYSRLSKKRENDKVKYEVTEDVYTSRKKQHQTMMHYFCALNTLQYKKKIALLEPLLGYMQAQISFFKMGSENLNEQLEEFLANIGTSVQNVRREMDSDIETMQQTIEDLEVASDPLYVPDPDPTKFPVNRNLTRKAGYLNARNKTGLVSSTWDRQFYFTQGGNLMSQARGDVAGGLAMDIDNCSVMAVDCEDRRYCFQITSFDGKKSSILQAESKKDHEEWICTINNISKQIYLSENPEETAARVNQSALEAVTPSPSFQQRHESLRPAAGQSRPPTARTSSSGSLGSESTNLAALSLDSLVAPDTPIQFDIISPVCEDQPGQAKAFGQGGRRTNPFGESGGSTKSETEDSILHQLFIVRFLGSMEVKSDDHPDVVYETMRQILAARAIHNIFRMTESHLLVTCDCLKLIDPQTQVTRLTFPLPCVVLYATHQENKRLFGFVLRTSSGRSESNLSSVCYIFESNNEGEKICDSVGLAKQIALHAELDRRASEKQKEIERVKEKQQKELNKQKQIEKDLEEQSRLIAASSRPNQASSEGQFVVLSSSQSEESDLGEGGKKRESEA
# Sequence of UniProt O14965 (O14965 whole entry, looked up): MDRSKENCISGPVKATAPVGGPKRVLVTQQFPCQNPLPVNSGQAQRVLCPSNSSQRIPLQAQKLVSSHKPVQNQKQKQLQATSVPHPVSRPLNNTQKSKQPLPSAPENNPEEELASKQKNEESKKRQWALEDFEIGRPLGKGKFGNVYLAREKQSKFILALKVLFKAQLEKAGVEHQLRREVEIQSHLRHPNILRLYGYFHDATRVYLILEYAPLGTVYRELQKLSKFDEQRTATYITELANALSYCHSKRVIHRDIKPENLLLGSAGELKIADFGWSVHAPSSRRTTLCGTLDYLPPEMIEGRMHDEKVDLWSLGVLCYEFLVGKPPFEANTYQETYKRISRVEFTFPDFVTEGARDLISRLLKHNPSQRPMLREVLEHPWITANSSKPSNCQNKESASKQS
# Sequence of UniProt P00966 (P00966 whole entry, looked up): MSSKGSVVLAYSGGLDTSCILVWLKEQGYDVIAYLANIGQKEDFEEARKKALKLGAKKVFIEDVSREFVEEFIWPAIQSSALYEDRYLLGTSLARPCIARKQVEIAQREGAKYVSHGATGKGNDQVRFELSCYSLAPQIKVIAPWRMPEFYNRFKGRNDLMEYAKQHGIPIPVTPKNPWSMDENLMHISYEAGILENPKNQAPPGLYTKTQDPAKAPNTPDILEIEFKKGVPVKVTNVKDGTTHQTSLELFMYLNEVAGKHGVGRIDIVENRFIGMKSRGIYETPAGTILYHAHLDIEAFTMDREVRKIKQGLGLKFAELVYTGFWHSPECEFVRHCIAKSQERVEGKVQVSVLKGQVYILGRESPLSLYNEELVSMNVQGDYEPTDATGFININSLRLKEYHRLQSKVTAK
# Sequence of UniProt O60488 (O60488 whole entry, looked up): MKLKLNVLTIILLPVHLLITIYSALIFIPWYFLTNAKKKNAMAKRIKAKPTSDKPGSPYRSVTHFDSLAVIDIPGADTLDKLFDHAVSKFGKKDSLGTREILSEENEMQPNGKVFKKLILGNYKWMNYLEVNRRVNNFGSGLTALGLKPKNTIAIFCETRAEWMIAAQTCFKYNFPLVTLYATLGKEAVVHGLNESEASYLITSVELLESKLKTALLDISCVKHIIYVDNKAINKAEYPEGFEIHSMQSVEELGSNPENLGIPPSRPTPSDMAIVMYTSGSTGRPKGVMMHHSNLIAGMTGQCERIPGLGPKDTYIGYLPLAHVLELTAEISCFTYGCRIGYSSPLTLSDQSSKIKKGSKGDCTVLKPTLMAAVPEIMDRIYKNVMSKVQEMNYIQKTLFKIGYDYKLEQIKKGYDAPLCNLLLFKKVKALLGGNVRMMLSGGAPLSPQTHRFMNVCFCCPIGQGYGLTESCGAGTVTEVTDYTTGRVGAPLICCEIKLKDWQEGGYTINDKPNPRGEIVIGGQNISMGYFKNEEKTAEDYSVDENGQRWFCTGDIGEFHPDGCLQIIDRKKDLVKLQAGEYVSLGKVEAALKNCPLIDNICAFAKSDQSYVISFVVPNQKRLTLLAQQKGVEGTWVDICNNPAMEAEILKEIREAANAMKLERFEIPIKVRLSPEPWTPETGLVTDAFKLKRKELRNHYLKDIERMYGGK
# Sequence of UniProt P54709 (P54709 whole entry, looked up): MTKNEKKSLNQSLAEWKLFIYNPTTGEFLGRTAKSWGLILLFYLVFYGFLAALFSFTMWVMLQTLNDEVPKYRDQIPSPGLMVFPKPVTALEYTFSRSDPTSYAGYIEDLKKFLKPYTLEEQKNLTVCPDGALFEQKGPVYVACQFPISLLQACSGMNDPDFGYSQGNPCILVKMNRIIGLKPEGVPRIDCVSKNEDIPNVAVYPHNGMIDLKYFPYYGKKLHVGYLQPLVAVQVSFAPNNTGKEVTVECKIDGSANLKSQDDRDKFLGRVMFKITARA
# Sequence of UniProt P49189 (P49189 whole entry, looked up): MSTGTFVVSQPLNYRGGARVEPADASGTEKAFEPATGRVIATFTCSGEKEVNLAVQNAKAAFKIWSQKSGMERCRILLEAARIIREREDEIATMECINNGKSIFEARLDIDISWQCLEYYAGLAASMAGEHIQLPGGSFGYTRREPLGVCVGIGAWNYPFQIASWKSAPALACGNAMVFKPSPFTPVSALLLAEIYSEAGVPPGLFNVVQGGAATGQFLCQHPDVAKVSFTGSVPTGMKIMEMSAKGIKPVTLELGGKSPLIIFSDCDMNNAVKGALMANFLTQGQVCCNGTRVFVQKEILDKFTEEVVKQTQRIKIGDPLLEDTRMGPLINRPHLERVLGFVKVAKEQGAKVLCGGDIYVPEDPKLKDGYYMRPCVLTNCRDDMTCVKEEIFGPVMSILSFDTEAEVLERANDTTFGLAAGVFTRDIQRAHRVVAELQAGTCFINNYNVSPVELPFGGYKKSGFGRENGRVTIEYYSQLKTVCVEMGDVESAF
# Sequence of UniProt P54886 (P54886 whole entry, looked up): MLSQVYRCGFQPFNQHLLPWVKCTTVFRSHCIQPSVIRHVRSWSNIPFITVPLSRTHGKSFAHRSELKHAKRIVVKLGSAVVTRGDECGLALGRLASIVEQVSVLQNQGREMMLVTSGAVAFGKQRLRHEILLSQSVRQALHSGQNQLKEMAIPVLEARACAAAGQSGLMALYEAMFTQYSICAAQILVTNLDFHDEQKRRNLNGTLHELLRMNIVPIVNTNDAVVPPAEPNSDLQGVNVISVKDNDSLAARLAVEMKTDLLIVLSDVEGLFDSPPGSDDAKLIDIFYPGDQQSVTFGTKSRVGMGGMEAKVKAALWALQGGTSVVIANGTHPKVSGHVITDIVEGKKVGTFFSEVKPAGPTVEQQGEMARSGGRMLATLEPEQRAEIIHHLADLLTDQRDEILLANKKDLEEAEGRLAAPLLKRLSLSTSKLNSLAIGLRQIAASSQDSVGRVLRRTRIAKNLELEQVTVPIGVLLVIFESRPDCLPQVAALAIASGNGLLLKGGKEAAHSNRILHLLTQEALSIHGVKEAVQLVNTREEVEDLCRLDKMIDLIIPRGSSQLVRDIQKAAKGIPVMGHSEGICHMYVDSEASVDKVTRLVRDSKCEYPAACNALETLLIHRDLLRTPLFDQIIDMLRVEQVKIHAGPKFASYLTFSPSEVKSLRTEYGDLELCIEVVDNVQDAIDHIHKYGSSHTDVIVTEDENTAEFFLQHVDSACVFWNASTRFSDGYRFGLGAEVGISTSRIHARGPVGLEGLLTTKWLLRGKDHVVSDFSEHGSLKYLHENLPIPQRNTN
# Sequence of UniProt Q9ULC5 (Q9ULC5 whole entry, looked up): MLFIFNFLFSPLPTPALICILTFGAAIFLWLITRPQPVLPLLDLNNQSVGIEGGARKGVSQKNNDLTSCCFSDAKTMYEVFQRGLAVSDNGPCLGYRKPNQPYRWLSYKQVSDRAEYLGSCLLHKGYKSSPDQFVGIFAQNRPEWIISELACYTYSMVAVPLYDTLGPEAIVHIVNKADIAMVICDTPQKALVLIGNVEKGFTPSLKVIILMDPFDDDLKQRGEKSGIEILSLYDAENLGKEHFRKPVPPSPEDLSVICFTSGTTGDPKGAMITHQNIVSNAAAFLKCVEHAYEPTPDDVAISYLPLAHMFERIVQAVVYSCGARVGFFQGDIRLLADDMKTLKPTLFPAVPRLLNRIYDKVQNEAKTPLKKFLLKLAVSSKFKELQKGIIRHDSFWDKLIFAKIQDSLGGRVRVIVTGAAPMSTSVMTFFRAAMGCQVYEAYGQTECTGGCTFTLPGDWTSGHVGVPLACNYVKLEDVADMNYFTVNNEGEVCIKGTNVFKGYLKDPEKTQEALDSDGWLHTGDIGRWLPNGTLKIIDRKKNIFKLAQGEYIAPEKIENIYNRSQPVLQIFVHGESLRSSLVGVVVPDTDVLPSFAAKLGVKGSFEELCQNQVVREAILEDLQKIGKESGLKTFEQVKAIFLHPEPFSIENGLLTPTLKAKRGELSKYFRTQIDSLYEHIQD
# Sequence of UniProt Q8N6H7 (Q8N6H7 whole entry, looked up): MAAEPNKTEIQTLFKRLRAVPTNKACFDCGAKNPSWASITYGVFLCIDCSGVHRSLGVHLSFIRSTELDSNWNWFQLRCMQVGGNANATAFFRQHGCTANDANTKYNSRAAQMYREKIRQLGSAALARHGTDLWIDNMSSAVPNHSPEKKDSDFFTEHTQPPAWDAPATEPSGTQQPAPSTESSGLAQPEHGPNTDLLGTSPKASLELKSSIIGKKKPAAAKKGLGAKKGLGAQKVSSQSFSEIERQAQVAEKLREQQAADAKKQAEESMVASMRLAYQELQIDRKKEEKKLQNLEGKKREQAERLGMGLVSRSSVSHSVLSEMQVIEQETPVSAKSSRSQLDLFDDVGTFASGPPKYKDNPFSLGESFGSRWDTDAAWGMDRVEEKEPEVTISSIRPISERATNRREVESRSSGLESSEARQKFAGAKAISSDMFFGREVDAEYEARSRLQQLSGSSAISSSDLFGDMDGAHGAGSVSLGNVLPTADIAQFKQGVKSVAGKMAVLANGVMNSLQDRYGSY
Target,log2 fold change [1],log2 fold change (volasertib),log2 fold change [2],log2 fold change (epoxomicin),log2 fold change [3],log2 fold change [4],log2 fold change [5],log2 fold change (rosiglitazone),log2 fold change [6],log2 fold change [7],log2 fold change (saracatinib),log2 fold change (sotrastaurin),log2 fold change (alvocidib),log2 fold change (Tubastatin A),log2 fold change [8],log2 fold change (defactinib),log2 fold change (rucaparib),log2 fold change [9],log2 fold change (encorafenib),log2 fold change [10]
ADK (UniProt P55263),0.338,0.359,-0.095,-0.011,0.097,-0.026,-0.018,-0.017,-0.085,0.184,0.158,0.26,0.305,-0.007,0.119,0.055,-0.021,-0.017,-0.044,0.002
AURKA (UniProt O14965),0.017,0.134,-0.022,0.113,0.004,0.733 (active),0,-0.015,0.029,0.14,-0.019,-0.02,-0.03,0.011,0.974 (active),0.722 (active),0.073,0.201,0.033,0.071
APPL1 (UniProt Q9UKG1),-0.149,-0.317 (active),0.058,-0.044,0.038,-0.021,0.02,0.044,-0.113,-0.065,0.029,-0.004,-0.179,0.002,0.027,0.037,-0.095,-0.03,0.03,-0.029
ATP6V1F isoform 2 (UniProt Q16864),0.01,-0.036,-0.043,0.525 (active),-0.02,0.02,0.165,0.003,0.033,0.056,-0.198,0.092,-0.174,0.11,0.031,0.007,-0.037,-0.129,-0.039,0.238
ALDH18A1 (UniProt P54886),-0.418,-0.713 (active),0.092,0.1,-0.117,-0.208,0.041,0.148,0.054,-0.054,-0.038,-0.178,0.063,-0.027,-0.065,-0.122,0.001,-0.281,0.098,-0.047
ASS1 (UniProt P00966),0.02,0.024,0.412,0.025,-0.024,0.04,-0.072,0.071,0.025,-0.005,0.062,0.088,-0.098,-0.183,-0.047,-0.007,0.11,-0.122,-0.018,0.045
ACSL5 isoform 3 (UniProt Q9ULC5),-0.013,-0.088,0.029,0.005,0.03,-0.068,-0.084,-0.009,-0.216,-0.361 (active),0.058,0.078,-0.082,-0.057,0.071,-0.063,0.005,-0.132,-0.072,0
ALDH9A1 isoform 3 (UniProt P49189),0,-0.003,-0.048,0.011,0.003,-0.025,-0.01,-0.004,-0.065,-0.027,-0.019,0.01,-0.007,-0.024,0.05,-0.024,-0.054,-0.009,-0.016,-0.005
AARSD1 isoform 3 (UniProt Q9BTE6),-0.081,-0.27 (active),0.019,0.083,0.009,-0.01,0.037,0.05,0.02,0.021,-0.009,-0.113,-0.016,-0.336 (active),0.081,-0.071,-0.077,-0.037,0.08,0.004
ACSL4 (UniProt O60488),-0.15,-0.276,-0.051,0.024,-0.098,-0.029,0.092,1.17 (active),0.051,-0.229,-0.128,-0.086,0.033,0.071,0.05,-0.041,0.069,0.043,0.094,-0.024
AGO1 (UniProt Q9UL18),0.215,0.124,-0.1,-0.148,-0.029,0.032,0.098,0.042,0.14,-0.151,-0.066,-0.307,0.141,-0.164,-0.039,-0.03,0.16,-0.085,0.086,-0.036
ARFGAP2 (UniProt Q8N6H7),-0.052,-0.257 (active),0.067,0.009,-0.037,0.023,0.017,0.038,-0.015,-0.068,0.037,-0.051,-0.083,0.03,0.025,-0.023,0.017,0.017,0.05,-0.02
ATP1B3 (UniProt P54709),0.06,0.094,-0.022,-0.033,0.04,-0.028,0.012,-0.011,-0.063,0.168,-0.019,0.084,-0.038,-0.014,0.004,-0.047,-0.033,0.016,-0.023,0.034
